This is an account of results in ChEMBL document CHEMBL3433997, “St. Jude Leishmania screening dataset” (2016).

A word on the inhibition: it is the change of the read-out against control, counted positive when it falls.

This assay deals with Solute carrier family 2, facilitated glucose transporter member 1 (Homo sapiens) (UniProt P11166). Put plainly: ST_JUDE_LEISH: Cytotoxicity at 2uM final concentration against transgenic Leishmania Mexicana promastigotes LmGLUT1 that are glucose transport deficient and complemented with the human glucose transporter GLUT1. Activity is measured by DNA content using SYBR green in vitro. In kind it is functional.
Solute carrier family 2, facilitated glucose transporter member 1 (Homo sapiens), sequence (P11166 whole entry): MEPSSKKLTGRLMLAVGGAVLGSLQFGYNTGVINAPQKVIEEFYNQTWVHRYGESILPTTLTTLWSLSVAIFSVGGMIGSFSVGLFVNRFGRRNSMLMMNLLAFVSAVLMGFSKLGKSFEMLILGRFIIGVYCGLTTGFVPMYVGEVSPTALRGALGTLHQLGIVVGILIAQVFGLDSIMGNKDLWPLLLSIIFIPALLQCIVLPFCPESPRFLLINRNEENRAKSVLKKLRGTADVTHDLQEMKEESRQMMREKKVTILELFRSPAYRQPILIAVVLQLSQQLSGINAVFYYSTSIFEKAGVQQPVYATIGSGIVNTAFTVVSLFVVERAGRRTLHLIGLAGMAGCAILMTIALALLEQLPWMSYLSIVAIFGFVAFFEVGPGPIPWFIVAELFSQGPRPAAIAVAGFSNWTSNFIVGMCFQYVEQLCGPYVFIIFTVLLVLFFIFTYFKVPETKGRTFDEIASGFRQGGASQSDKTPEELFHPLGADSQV
With `CCC(C)C#Cc1c(C)nc(N)nc1N` (stereo unspecified), the inhibition is 0.18%.
In the case of `CNC(=O)C(NC(=O)c1ccccc1C(=O)OC)c1ccccc1` (stereo unspecified) it was 1.77%; in that of `N=c1n(CCN2CCCCC2)c2ccccc2n1CC(O)c1ccc(Cl)c(Cl)c1` (stereo unspecified), 1.22%; in that of `Fc1cc(Cl)ccc1Nc1ccnc2cc(-c3ccc(CN4CCOCC4)o3)ccc12`, 20.6%.
In the case of `COc1c(CNCCCCCCNCc2cc(Cl)c3ccccc3c2OC)cc(Cl)c2ccccc12` it was 1.94%; in that of `O=C(Nc1ccc(Cl)cc1Cl)N[C@H]1CCN(CCCCCNC(=O)C2CC2c2ccc(Cl)c(Cl)c2)C1` (stereo partly specified), 3.75%.
Consider `Nc1cc(-c2cccc(Cl)c2)nn1-c1ccnc2cc(Cl)ccc12`, for which the inhibition is -0.77%.
As for `O=C(Nc1ccccc1F)NC1CCN(c2ccnc(Nc3ccc(F)cc3)n2)C1` (stereo unspecified), the figure is 0.46%.
As for `CN(C)c1nc2cc(-n3cnc4cc(-c5ccc(Cl)cc5)sc4c3=O)ccc2n1CCCN1CCCC1`, the figure is 12%.
As for `CN(c1ccc(NC(=O)c2ccc(F)cc2)cc1)C1CCN(Cc2cccc(F)c2)C1` (stereo unspecified), the figure is 1.66%; as for `Cc1[nH]c(C)c(-c2ccc(OCc3ccc(F)cc3)cc2)c(=O)c1Cl`, -0.65%; as for `CC(C)CNCc1ccc(-c2ccccc2CNC2CCN(Cc3ccccc3)CC2)cc1`, 7.04%.
As for `Oc1ccc(CCNc2nc(NCc3cccc(OCc4cccc(F)c4)c3)nc(N3CCNCC3)n2)cc1`, the inhibition was -1.28%.
In the case of `Cc1cc(C)cc(OCC(O)CN(Cc2cc(Cl)cc(Cl)c2)C(=O)Nc2ccc(Cl)cc2)c1` (stereo unspecified) it was 0.89%; in that of `O=C1NC(=O)C(c2ccc(Cl)cc2)=C1Nc1cccc(S(=O)(=O)C(F)(F)F)c1`, 1.37%; in that of `Cc1ccccc1C1CCN(C2CCC(NC(=O)c3cc4cc(Cl)ccc4o3)CC2)CC1` (stereo unspecified), 1.84%.
